Measurements: PubChem BioAssay (Tox21)
Results filed as inconclusive are left out. Activity calls are given as the source filed them. Unless noted, calls come from the whole dose curve; as a rule, active = well fitted curve in the direction sought with a large enough effect in the repeat runs; inconclusive = weak or mixed curves; inactive = no such curve, though single readings can be large; an effect the other way counts as inactive or inconclusive.

Tests used:
[1] = qHTS assay to identify small molecule antagonists of the estrogen related receptor (ERR) signaling pathway from Tox21 library - cell viability counter screen (AID 1224834); note: nearly all actives have a fitted effect of over 30% in size
Procedure, shortened: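 Multiplexed viability counter screen in ERR cells: 17.5 h compound exposure at 37 C, CellTiter-Fluor added, 30 min at 37 C/5% CO2, fluorescence read.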

[2] = target: Luciferin 4-monooxygenase (Photinus pyralis) (UniProt P08659); experiment: qHTS assay to identify small molecule inhibitors of firefly luciferase (AID 1224835); note: series mostly up to about 120 µM; nearly all actives have a fitted effect of over 25% in size
Sequence of Luciferin 4-monooxygenase (Photinus pyralis) (P08659 whole entry, looked up): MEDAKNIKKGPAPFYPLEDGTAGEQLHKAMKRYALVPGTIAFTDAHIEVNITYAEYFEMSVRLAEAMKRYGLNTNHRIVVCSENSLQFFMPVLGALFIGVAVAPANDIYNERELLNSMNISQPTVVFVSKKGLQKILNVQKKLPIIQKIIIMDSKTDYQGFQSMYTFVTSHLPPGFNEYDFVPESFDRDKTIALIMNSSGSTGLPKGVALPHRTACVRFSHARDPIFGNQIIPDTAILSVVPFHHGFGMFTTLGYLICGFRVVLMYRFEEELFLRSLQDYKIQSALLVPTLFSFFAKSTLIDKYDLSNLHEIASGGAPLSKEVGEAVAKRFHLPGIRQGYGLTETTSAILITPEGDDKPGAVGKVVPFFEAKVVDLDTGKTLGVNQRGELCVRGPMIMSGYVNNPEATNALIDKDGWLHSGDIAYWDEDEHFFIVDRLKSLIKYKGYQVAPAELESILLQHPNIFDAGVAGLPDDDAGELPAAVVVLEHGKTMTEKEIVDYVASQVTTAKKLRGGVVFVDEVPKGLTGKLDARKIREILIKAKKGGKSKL
Procedure, shortened: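 Inhibition of purified Photinus luciferase is measured by luminescence. Substrate levels (D-luciferin, ATP) sit at their KM values. Each compound is tested in a concentration series.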

[3] = qHTS assay to identify small molecule agonists of the constitutive androstane receptor (CAR) signaling pathway - cell viability counter screen (AID 1224836); note: series mostly up to about 92 µM; nearly all actives have a fitted effect of over 45% in size
Procedure, shortened: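 Cells were seeded and incubated 4 hrs. Compounds were added across 15 concentrations together with PK11195 at 0.75 uM final. Plates were incubated 23 hrs at 37 C. CellTiter-Fluor was added and fluorescence measured.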

[4] = qHTS assay to identify small molecule antagonists of the constitutive androstane receptor (CAR) signaling pathway - cell viability counter screen (AID 1224837); note: series mostly up to about 92 µM; nearly all actives have a fitted effect of over 45% in size
Procedure, shortened: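 Read-out: CellTiter-Fluor fluorescence after 23 hr at 37 C/5% CO2. Cells: HepG2 double-stable for hCAR and CYP2B6-2.2kb. Compounds tested at 15 concentrations in the presence of CITCO, final concentration 50 nM.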

[5] = target: Nuclear receptor subfamily 1 group I member 3 (Homo sapiens) (UniProt Q14994); experiment: qHTS assay to identify small molecule antagonists of the constitutive androstane receptor (CAR) signaling pathway (AID 1224838);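 note: HepG2 cells stably expressing hCAR with CYP2B6 luciferase reporter stimulated by CITCO; nearly all actives have a fitted effect of over 40% in size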
Sequence of Nuclear receptor subfamily 1 group I member 3 (Homo sapiens) (Q14994 whole entry, looked up): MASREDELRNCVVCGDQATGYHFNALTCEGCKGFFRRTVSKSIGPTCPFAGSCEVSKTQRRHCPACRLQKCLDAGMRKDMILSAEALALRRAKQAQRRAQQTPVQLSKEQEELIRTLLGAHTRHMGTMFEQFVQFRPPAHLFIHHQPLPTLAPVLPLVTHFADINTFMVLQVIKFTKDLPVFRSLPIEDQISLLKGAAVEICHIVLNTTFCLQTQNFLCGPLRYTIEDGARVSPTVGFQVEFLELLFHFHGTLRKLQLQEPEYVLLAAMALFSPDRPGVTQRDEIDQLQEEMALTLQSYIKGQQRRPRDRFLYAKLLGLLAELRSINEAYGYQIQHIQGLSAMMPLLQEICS
Procedure, shortened: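 Read-out: ONE-Glo luciferase luminescence after 30 min at room temperature. HepG2-CYP2B6-hCAR double-stable cells, compounds in 15-point titration plus 50 nM CITCO final, 24 h at 37 C/5% CO2.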

[6] = target: Nuclear receptor subfamily 1 group I member 3 (Homo sapiens) (UniProt Q14994); experiment: qHTS assay to identify small molecule agonists of the constitutive androstane receptor (CAR) signaling pathway (AID 1224839);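 note: HepG2 cells stably carrying human CAR and a CYP2B6 luciferase reporter; series mostly up to about 92 µM; nearly all actives have a fitted effect of over 15% in size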
Procedure, shortened: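 Cells were plated and incubated 4 hrs, then dosed with compounds at 15 concentrations. PK11195 was added to 0.75 uM final. After 24 hrs at 37 C, luciferase luminescence was measured.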

[7] = qHTS assay to identify small molecule antagonists of the estrogen related receptor signaling pathway with the pleiotropic PPARgamma coactivator (PGC) from Tox21 10K library - cell viability counter screen (AID 1224840; active = well fitted cell-killing curve with a large enough effect in the repeat runs, not every such curve was filed as active; note: nearly all actives have a fitted effect of over 40% in size)
Procedure, shortened: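 Fluorescence read-out of CellTiter-Fluor viability reagent, added after cells had been exposed to compound in DMSO for 17.5 h at 37 C; 30 min development at 37 C/5% CO2. Cells: PGC/ERR line, 2,000/well.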

[8] = target: Thyrotropin receptor (Homo sapiens) (UniProt P16473); experiment: qHTS assay to identify small molecule agonists of the thyroid stimulating hormone receptor (TSHR) signaling pathway (AID 1224843; calls by dose curve; note: nearly all actives have a fitted effect of over 45% in size)
Sequence of Thyrotropin receptor (Homo sapiens) (P16473 whole entry, looked up): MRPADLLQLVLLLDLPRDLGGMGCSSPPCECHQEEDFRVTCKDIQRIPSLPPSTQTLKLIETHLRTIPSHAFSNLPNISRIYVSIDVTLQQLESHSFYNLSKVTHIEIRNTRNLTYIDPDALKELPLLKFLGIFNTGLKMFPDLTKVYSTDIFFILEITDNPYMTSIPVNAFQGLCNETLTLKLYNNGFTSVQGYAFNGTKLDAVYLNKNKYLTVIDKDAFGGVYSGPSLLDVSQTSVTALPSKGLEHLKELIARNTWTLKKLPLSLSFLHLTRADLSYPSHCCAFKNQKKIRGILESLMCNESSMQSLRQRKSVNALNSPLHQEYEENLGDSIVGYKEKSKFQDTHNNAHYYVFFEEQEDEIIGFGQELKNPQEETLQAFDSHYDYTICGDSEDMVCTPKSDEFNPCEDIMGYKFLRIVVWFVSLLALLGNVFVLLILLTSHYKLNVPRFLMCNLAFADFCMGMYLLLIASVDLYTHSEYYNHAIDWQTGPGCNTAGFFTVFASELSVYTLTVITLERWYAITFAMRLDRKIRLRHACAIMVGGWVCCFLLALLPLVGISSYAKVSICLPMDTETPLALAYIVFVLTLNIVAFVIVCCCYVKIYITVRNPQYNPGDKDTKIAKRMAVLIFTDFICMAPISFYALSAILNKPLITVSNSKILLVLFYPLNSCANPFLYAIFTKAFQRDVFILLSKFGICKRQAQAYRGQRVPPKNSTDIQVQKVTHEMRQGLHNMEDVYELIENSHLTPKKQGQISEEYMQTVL
Procedure, shortened: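 Agonist activity read as cAMP rise via d2/cryptate HTRF competition, 1 h room-temperature detection, in HEK293 cells expressing TSHR. Fifteen-point titrations, each run in triplicate, with a 30 min room-temperature incubation beforehand.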

[9] = qHTS assay to identify small molecule agonists of the hypoxia (HIF-1) signaling pathway - cell viability counter screen (AID 1224844; calls by dose curve; note: nearly all actives have a fitted effect of over 50% in size)
Procedure, shortened: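 CellTiter-Glo luminescence read-out, 30 min RT, taken in the same wells as the beta-lactamase HRE reporter assay; HRE-bla ME-180 cells, 0.5% dialyzed FBS, 17 hr compound treatment at 37C, 5% CO2.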

[10] = qHTS assay to identify small molecule agonists of H2AX (AID 1224845; active = well fitted activation curve with a large enough effect in the signal ratio in the repeat runs, not every such curve was filed as active; the % refers to the signal ratio)
Procedure, shortened: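 Phospho-H2AX Ser139 measured by HTRF (ex 320 nm; em 665 and 620 nm) after 24 hr antibody incubation. Compounds, 15 concentrations, 0.76% DMSO, were applied to CHO-K1 cells for 3hr at 37C before lysis.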

[11] = qHTS assay to identify small molecule agonists of the hypoxia (HIF-1) signaling pathway (AID 1224846; active = well fitted activation curve with a large enough effect in the signal ratio in the repeat runs, not every such curve was filed as active; the % refers to the signal ratio)
Procedure, shortened: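 Beta-lactamase FRET read-out (CCF4-AM substrate) from ME-180 cells carrying an HRE-driven bla reporter, after 17 hrs compound exposure at 37C/5% CO2. Cells were seeded at 2,000 per well in 0.5% dialyzed FBS medium and preincubated 5 hrs.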

[12] = qHTS RealTime-Glo MT Cell Viability Assay in HepG2 cells - 24 hour (AID 1224867); note: nearly all actives have a fitted effect of over 50% in size
Procedure, shortened: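 Real-time, nonlytic viability: 600 HepG2 cells/well mixed with NanoLuc enzyme plus prosubstrate; 5 h settle, compound (DMSO) added by pintool; luminescence monitored over 40 h at 37 C.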

[13] = A CellTox Green Cytotoxicity Assay to monitor cytotoxicity in HEK293 cells - 0 hour (AID 1224869); note: nearly all actives have a fitted effect of over 50% in size
Procedure, shortened: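 Read-out: fluorescence of a cell-impermeant cyanine dye staining DNA of dead cells, proportional to cytotoxicity. HEK293, 600 cells/well with reagent, compound (23 nL DMSO) added after 5 h; reads at 0, 8, 16, 24, 32, 40 h.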

[14] = qHTS RealTime-Glo MT Cell Viability Assay in HepG2 cells - 40 hour (AID 1224870); note: nearly all actives have a fitted effect of over 50% in size
Procedure, shortened: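 Real-time viability: cells seeded at 600 per well together with NanoLuc and cell-permeant prosubstrate, compounds added after 5 h incubation. Luminescence tracked at 0, 8, 16, 24, 32 and 40 h of exposure.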

[15] = qHTS assay to identify small molecule agonists of H2AX - cell viability counter screen (AID 1224847; calls by dose curve; note: top concentration of the series differs between compounds; nearly all actives have a fitted effect of over 30% in size)
Procedure, shortened: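 Cytotoxicity counter screen in wild-type CHO-K1 cells: a 3 hr compound treatment at 37C across 15 concentrations, followed by CellTiter-Glo luminescence to gauge viable cells.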

[16] = qHTS RealTime-Glo MT Cell Viability Assay in HEK293 cells - 32 hour (AID 1224868)
Procedure, shortened: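 Cells + reagent dispensed (600 cells/well, HEK293) → 5 h at 37 C/5% CO2 → 23 nL compound in DMSO pinned → 40 h at 37 C → luminescence read at 0, 8, 16, 24, 32, 40 h.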
% is set by controls: 0 for no effect and ±100 for the full control effect.

CSCC[C@H](NC(=O)[C@H](Cc1c[nH]c2ccccc12)NC(=O)CCNC(=O)OC(C)(C)C)C(=O)N[C@@H](CC(=O)O)C(=O)N[C@@H](Cc1ccccc1)C(N)=O
inactive: Potency [1] | Potency [2] | Potency [3] | Potency [4] | Potency [5] | Potency [6] | Potency [7] | Potency [8] | Potency [9] | Potency [10] | outcome [11] | Potency [12] | Potency [13] | Potency [14]

CC1CCCC(=O)C1=O (stereo not drawn)
inactive: Potency [1] | Potency [2] | Potency [3] | Potency [4] | Potency [5] | Potency [6] | Potency [7] | Potency [9] | Potency [10] | outcome [11] | Potency [15] | Potency [12] | Potency [13] | Potency [14]

CCCCCCC(O)CCCCCCCCCCC(=O)OC (stereo not drawn)
inactive: Potency [1] | Potency [2] | Potency [3] | Potency [4] | Potency [5] | Potency [6] | Potency [7] | Potency [8] | Potency [9] | Potency [10] | outcome [11] | Potency [15] | Potency [16] | Potency [14]

C=CCOC(=O)COCCC(C)C
inactive: Potency [1] | Potency [2] | Potency [3] | Potency [4] | Potency [5] | Potency [6] | Potency [7] | Potency [8] | Potency [9] | Potency [10] | outcome [11] | Potency [15] | Potency [12] | Potency [16] | Potency [13] | Potency [14]

O=C(O)c1cccc(C[C@@H]2COc3ccc(OCc4nc5cc(F)ccc5s4)cc3[C@@H]2O)c1
inactive: Potency [1] | Potency [2] | Potency [3] | Potency [4] | Potency [5] | Potency [6] | Potency [7] | Potency [9] | Potency [10] | outcome [11] | Potency [12] | Potency [16] | Potency [13] | Potency [14]

CC(=O)C(C)=O
inactive: Potency [1] | Potency [2] | Potency [3] | Potency [4] | Potency [5] | Potency [6] | Potency [7] | Potency [8] | Potency [9] | Potency [10] | Potency [15] | Potency [12] | Potency [16] | Potency [13] | Potency [14]

CCCC(=O)OC(=O)CCC
inactive: Potency [1] | Potency [2] | Potency [3] | Potency [4] | Potency [5] | Potency [6] | Potency [7] | Potency [9] | Potency [10] | outcome [11] | Potency [15] | Potency [12] | Potency [13] | Potency [14]

CCCCOCCOC(=O)c1cccnc1
inactive: Potency [1] | Potency [2] | Potency [3] | Potency [4] | Potency [5] | Potency [6] | Potency [7] | Potency [9] | Potency [10] | outcome [11] | Potency [15] | Potency [12] | Potency [16] | Potency [13] | Potency [14]

CCCCCCCCCCCCCOC(=O)CCSCCC(=O)OCCCCCCCCCCCCC
inactive: viability change, negative = cytotoxic [1] -0.449% [at 19 µM] | activity change, negative = inhibition [2] -2.08% [at 23.6 µM] | viability change, negative = cytotoxic [3] -3.39% [at 19 µM] | activity change, negative = cytotoxicity [4] -3.13% [at 19 µM] | activity, negative = inhibition [5] 5.4% [at 19 µM] | activation [6] -0.548% [at 19 µM] | viability change, negative = cytotoxic [7] 0.0068% [at 19 µM] | activation [8] -1.63% [at 19 µM] | activity change, negative = cytotoxicity [9] 4.03% [at 15.8 µM] | activation (H2AX phosphorylation) [10] 0.898% [at 31.6 µM] | activation [11] 0.146% [at 15.8 µM] | activity change, negative = cytotoxicity [15] -1.78% [at 31.6 µM] | activity change, negative = cytotoxic [16] -0.356% [at 15.8 µM] | activity change, negative = cytotoxic [14] 6.27% [at 15.8 µM]

CCOC(=O)Oc1ccc(CCNC(=O)[C@H](CCSC)NC(C)=O)cc1OC(=O)OCC
inactive: Potency [1] | Potency [2] | Potency [3] | Potency [4] | Potency [5] | Potency [6] | Potency [7] | Potency [8] | Potency [9] | outcome [11] | Potency [15] | Potency [12] | Potency [16] | Potency [13] | Potency [14]

CC[C@H]1OC(=O)[C@H](C)[C@@H](O[C@H]2C[C@@](C)(OC)[C@@H](O)[C@H](C)O2)[C@H](C)[C@@H](O[C@@H]2O[C@H](C)C[C@H](N(C)C)[C@H]2O)[C@](C)(O)C[C@@H](C)CN(C)[C@H](C)[C@@H](O)[C@]1(C)O
inactive: Potency [1] | Potency [2] | Potency [3] | Potency [4] | Potency [5] | Potency [6] | Potency [7] | Potency [9] | Potency [10] | outcome [11] | Potency [15] | Potency [12] | Potency [13] | Potency [14]

O=C(O)CO
inactive: Potency [1] | Potency [2] | Potency [3] | Potency [4] | Potency [5] | Potency [6] | Potency [7] | Potency [9] | Potency [10] | outcome [11] | Potency [15] | Potency [12] | Potency [16] | Potency [13] | Potency [14]

CCCCCCCCCCCCCCCCCC(=O)OCC(CC)CCCC (stereo not drawn)
inactive: Potency [1] | Potency [2] | Potency [3] | Potency [4] | Potency [5] | Potency [6] | Potency [7] | Potency [9] | Potency [10] | outcome [11] | Potency [12] | Potency [16] | Potency [13] | Potency [14]

Oc1cccc2[nH]ccc12
inactive: Potency [1] | Potency [2] | Potency [3] | Potency [4] | Potency [5] | Potency [6] | Potency [7] | Potency [8] | Potency [9] | outcome [11] | Potency [15] | Potency [12] | Potency [16] | Potency [13] | Potency [14]
